How the values were obtained:
Test in all cases: log2 ratio of Biotin-Ahx-Ub-VS probe labelling (fragment/DMSO); higher = less target engagement (more negative = stronger competition), active = hit call of the paper (q ≤ 0.05, log2 ratio ≤ -1)
Conditions in all cases: compound concentration: 200 uM; treatment time: 3 h
[1] = target: USP34 (UniProt Q70CQ2)
Method in brief: (§1)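 HEK293T lysate, 495 µg per sample in Tris/CHAPS/IGEPAL buffer with protease inhibitors, was treated in triplicate with fragment at 200 µM or vehicle for 3 h and then with Biotin-Ahx-Ub-VS at 0.5 µM final for 1 h. Labelled DUBs were NeutrAvidin-enriched, digested with LysC and trypsin, and run by diaPASEF LC-MS/MS. Spectronaut label-free quantities were global-median-normalised, and values are average log2 fragment/vehicle ratios by unpaired t-test on proteins with ≥2 unique peptides.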

[2] = target: T1, USP36 (UniProt Q9P275)
T1 sequence (whole entry): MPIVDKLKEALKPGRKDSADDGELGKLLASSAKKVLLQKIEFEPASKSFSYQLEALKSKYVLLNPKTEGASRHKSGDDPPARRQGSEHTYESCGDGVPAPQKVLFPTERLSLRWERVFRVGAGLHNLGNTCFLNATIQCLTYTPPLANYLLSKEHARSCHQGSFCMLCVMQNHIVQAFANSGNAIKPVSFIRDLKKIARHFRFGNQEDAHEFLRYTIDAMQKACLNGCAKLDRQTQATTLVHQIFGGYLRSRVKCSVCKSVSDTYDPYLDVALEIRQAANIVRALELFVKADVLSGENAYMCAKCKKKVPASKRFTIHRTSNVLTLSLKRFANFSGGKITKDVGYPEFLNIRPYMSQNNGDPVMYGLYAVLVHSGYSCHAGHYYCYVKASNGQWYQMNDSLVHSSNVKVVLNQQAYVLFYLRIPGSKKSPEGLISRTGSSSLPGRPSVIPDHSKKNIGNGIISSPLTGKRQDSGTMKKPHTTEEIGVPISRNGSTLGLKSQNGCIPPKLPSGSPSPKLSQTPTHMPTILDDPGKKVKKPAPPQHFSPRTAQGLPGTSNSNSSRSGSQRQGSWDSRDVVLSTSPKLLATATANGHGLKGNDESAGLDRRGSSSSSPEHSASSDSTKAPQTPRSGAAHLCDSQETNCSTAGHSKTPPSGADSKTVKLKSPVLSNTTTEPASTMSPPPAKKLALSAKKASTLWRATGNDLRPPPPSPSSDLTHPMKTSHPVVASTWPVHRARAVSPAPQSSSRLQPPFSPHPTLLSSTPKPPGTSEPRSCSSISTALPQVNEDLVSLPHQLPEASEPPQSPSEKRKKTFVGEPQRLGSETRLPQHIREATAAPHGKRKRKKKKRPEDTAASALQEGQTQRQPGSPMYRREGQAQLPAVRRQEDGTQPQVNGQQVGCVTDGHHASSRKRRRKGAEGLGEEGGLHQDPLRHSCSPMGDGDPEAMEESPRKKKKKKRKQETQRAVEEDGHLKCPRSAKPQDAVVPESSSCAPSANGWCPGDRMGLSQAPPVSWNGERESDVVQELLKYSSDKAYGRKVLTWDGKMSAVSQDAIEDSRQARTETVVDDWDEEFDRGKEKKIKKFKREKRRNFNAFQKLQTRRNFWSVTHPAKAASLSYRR
Method in brief: as §1

[3] = target: T2, USP38 (UniProt Q8NB14)
T2 sequence (whole entry): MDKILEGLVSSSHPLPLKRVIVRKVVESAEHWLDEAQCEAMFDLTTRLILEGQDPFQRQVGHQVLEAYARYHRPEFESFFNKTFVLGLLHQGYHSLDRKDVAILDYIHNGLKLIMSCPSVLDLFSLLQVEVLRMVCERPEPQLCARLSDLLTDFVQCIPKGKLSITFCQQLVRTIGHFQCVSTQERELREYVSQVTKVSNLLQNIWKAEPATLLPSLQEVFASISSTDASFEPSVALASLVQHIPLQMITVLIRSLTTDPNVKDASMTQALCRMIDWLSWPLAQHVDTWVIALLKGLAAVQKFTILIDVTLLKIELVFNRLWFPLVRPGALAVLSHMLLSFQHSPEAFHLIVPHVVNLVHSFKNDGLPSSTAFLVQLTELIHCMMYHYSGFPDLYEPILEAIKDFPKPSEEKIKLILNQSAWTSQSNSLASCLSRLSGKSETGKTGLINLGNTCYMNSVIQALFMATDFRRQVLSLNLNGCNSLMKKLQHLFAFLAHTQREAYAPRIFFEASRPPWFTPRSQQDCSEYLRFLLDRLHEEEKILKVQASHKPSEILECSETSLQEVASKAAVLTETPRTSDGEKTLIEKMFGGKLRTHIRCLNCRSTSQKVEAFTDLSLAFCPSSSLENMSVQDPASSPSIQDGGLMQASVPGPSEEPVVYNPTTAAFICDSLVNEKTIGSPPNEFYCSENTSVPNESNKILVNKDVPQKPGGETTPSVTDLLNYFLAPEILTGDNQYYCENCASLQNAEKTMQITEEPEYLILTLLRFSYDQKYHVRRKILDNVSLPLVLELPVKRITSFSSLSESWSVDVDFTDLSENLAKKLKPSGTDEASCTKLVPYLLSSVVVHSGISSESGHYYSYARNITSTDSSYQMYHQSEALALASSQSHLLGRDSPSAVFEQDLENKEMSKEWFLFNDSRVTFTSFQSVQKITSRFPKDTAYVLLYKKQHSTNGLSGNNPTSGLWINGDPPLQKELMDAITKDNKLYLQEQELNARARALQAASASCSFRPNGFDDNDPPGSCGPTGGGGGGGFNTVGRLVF
Method in brief: as §1

[4] = target: T3, USP39 (UniProt Q53GS9)
T3 sequence (whole entry): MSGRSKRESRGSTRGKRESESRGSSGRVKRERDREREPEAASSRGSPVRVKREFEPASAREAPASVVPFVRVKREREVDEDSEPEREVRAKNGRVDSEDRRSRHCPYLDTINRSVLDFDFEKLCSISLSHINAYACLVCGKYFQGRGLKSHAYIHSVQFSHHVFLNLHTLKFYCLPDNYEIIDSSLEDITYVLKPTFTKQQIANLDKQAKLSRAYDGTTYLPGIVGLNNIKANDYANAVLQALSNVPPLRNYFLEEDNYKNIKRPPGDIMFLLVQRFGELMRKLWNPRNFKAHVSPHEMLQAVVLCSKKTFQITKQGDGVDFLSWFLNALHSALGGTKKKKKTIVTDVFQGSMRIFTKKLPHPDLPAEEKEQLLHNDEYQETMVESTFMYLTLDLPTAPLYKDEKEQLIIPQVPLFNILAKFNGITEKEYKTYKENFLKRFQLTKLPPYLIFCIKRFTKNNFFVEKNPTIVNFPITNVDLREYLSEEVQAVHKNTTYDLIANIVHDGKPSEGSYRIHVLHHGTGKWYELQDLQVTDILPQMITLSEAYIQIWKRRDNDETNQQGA
Method in brief: as §1

[5] = target: T4, USP4 (UniProt Q13107)
T4 sequence (whole entry): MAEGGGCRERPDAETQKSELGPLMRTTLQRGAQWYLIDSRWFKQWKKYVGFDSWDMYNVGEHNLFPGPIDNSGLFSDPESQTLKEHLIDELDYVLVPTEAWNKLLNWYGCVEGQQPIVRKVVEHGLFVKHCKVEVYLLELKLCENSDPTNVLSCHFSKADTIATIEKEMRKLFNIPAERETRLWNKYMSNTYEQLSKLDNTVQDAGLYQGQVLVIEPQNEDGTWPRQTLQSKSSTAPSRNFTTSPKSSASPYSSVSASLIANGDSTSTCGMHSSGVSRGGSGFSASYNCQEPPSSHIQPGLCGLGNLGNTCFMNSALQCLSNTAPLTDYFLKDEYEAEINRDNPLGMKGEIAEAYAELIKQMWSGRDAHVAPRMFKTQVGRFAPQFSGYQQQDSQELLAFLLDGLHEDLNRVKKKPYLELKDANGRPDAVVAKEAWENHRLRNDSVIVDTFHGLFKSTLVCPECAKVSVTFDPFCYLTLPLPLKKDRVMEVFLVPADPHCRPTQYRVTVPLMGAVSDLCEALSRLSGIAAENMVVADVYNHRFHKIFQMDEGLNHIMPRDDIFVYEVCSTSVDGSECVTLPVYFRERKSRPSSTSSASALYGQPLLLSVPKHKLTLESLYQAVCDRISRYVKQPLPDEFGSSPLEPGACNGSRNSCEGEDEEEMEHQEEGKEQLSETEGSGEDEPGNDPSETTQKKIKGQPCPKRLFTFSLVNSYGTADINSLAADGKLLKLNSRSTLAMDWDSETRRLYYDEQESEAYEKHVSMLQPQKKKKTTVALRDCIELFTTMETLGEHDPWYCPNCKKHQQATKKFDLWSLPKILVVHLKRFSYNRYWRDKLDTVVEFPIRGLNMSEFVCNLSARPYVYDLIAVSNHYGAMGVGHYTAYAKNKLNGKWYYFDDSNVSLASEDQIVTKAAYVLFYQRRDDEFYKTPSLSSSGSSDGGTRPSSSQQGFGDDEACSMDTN
Method in brief: as §1

Measured: log2 ratio of Biotin-Ahx-Ub-VS probe labelling

USP34, sequence (Q70CQ2 whole entry, the tested form may be a part): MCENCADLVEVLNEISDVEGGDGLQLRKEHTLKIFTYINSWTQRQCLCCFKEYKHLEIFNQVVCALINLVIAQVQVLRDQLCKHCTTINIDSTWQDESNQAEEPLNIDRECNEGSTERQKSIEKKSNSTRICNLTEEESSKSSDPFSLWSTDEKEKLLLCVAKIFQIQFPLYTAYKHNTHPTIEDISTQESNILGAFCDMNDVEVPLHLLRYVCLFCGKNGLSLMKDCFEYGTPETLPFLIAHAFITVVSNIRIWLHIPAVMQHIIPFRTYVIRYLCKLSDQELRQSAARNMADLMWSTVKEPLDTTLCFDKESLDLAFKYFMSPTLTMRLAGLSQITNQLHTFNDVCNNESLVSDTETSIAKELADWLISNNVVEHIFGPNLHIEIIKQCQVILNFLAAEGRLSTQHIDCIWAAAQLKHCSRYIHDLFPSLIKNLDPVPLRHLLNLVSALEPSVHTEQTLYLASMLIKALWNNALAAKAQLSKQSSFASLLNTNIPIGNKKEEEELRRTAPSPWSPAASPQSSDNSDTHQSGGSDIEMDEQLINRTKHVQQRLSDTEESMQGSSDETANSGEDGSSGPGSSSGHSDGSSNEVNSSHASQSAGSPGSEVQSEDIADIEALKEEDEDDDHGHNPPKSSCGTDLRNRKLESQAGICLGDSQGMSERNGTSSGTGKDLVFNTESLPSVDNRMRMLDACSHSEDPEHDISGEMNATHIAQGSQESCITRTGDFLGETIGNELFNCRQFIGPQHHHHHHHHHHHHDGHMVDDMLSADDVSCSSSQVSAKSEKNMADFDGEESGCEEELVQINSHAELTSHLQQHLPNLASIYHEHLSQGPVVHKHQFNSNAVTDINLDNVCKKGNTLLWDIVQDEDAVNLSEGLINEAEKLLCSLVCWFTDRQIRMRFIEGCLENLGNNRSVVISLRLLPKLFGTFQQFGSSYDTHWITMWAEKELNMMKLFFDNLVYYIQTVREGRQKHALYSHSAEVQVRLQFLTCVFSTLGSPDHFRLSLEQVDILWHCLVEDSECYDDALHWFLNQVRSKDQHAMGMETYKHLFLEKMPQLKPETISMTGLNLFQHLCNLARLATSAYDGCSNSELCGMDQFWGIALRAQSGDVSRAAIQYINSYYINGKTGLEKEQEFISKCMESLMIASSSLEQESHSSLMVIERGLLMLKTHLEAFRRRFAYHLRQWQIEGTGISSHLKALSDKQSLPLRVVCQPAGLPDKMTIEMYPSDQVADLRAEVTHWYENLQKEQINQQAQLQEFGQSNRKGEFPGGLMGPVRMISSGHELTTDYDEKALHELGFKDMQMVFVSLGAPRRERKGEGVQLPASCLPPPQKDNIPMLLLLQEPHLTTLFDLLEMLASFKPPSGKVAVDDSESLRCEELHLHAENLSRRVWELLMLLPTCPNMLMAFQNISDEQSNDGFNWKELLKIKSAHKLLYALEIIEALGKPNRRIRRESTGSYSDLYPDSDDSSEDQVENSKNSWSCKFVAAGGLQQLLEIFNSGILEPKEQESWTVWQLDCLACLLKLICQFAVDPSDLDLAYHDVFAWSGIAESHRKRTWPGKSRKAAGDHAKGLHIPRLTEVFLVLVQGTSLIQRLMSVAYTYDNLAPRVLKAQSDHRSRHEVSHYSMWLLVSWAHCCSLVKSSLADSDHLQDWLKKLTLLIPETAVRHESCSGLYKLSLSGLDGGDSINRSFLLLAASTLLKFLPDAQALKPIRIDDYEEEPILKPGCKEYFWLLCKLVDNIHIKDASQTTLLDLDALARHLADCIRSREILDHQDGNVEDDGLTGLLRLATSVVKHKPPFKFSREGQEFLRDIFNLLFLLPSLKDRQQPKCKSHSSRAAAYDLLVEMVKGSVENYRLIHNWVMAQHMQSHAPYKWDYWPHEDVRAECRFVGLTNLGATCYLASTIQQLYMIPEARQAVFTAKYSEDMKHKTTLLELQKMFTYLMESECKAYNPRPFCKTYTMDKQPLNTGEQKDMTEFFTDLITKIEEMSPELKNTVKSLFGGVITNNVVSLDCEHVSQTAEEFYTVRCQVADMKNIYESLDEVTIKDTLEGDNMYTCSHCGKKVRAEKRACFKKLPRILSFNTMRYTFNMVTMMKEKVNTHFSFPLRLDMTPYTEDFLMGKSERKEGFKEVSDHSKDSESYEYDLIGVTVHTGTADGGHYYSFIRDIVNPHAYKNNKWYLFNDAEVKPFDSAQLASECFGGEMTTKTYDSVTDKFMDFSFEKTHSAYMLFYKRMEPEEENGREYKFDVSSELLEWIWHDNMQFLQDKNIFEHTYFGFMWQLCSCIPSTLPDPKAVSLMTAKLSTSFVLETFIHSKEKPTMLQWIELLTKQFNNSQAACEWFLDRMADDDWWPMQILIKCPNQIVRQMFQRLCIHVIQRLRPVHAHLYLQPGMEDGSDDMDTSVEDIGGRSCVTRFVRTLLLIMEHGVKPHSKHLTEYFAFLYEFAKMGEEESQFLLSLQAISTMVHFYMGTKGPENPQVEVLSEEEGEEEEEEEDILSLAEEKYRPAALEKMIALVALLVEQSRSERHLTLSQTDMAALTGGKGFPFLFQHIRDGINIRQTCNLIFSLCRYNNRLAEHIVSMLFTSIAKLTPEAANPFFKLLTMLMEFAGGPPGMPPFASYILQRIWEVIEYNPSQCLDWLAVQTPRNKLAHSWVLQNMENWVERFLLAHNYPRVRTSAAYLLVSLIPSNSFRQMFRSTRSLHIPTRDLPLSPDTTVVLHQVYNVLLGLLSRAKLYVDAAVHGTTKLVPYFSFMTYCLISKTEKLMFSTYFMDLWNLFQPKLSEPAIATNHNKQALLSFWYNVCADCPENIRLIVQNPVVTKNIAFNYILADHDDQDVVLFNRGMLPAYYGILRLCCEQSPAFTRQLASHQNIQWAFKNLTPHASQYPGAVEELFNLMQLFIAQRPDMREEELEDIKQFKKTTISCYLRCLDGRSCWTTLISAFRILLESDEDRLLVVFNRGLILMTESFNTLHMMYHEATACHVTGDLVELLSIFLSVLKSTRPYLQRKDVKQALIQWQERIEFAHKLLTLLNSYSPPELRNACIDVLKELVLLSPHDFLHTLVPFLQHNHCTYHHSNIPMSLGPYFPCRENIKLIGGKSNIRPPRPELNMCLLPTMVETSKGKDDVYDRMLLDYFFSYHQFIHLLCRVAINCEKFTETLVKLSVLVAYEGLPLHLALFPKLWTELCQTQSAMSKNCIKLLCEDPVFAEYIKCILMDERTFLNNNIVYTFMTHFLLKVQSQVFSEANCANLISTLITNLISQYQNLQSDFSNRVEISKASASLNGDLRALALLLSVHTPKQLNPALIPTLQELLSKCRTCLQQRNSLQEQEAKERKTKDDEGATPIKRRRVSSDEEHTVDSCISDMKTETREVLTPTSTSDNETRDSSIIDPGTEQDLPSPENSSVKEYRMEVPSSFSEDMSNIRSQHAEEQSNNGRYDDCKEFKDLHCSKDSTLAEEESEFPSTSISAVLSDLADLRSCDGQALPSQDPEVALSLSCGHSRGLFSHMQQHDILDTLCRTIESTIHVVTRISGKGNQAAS

O=C(O)C1Cc2ccccc2CN1C(=O)CCl (stereo not given)
inactive: [1] -0.101 | [2] -0.224 | [3] -0.252 | [4] -0.281 | [5] -0.207

Source: the supplement of paper PMC11732987, “Enantioselective OTUD7B fragment discovery through chemoproteomics screening and high-throughput optimisation” (Communications Chemistry, 2025)
